According to PubChem BioAssay (NCATS):
Records with an inconclusive call do not appear. The source made the active and inactive calls. Calls come from the whole dose curve; as a rule, active = well fitted inhibition curve with a large enough effect; inconclusive = small, poorly fitted or top-dose-only effect; inactive = flat fitted curve, though single readings scatter.

Tests used:
Test in all cases: qHTS profiling for inhibitors of Plasmodium falciparum proliferation (AID 504749); note: nearly all actives have a fitted effect of over 60% in size
Details in all cases: P. falciparum in erythrocytes, SYBR Green DNA, 72 h; series mostly up to 28.7 µM
CP217 = system: CP217
In short: (§1)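 Quantitative HTS: compounds pinned into medium, infected erythrocytes added (0.3% parasitemia, 2.5% hematocrit), 72 h culture at 37 C under 5% CO2. Saponin/Triton lysis with SYBR Green I, overnight RT, then fluorescence read.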

CP237 = system: CP237
In short: as §1

CP238 = system: CP238
In short: as §1

CP247 = system: CP247
In short: as §1

CP250 = system: CP250
In short: as §1

CP252 = system: CP252
In short: as §1

CP256 = system: CP256
In short: as §1

CP260 = system: CP260
In short: as §1

CP262 = system: CP262
In short: as §1

CP265 = system: CP265
In short: as §1

CP266 = system: CP266
In short: as §1

CP268 = system: CP268
In short: as §1

CP269 = system: CP269
In short: as §1

CP286 = system: CP286
In short: as §1

CP291 = system: CP291
In short: as §1

CP297 = system: CP297
In short: as §1

CP305 = system: CP305
In short: as §1

CP315 = system: CP315
In short: as §1

CP325 = system: CP325
In short: as §1

CP329 = system: CP329
In short: as §1

Measured: Potency

O=C(Cn1ccnc1[N+](=O)[O-])NCc1ccccc1
inactive: all assays above

CC(C)CCCC(C)CCCC(C)CCCCC(C)CCCC(C)CCCC(C)C (stereo not given)
inactive: all assays above

CC(=O)NS(=O)(=O)c1ccc(N)cc1
inactive: all assays above

OC[C@@H](O)[C@@H](O)[C@H](O)[C@H](O)CO
inactive: all assays above

CCc1nnc(NS(=O)(=O)c2ccc(N)cc2)s1
inactive: all assays above

Cc1cc(C)nc(NS(=O)(=O)c2ccc(N)cc2)n1
inactive: all assays above

CC1CC(OC(=O)c2ccccc2O)CC(C)(C)C1 (stereo not given)
inactive: all assays above

O=C1c2cccc(O)c2C(=O)c2c(O)cccc21
inactive: all assays above

CC(=O)Nc1ccc(C(=O)O)cc1
inactive: all assays above

NNc1nnc(NN)c2ccccc12
inactive: all assays above

O=C(O)CCC(=O)O
inactive: all assays above

CC(C(=O)O)c1ccc2c(c1)Cc1cccnc1O2 (stereo not given)
inactive: all assays above

NS(=O)(=O)c1cc2c(cc1C(F)(F)F)NCNS2(=O)=O
inactive: all assays above

Nc1ccncc1N
inactive: all assays above

CCS(=O)(=O)CCn1c([N+](=O)[O-])cnc1C
inactive: all assays above

CCCCC1(COC(=O)CCC(=O)O)C(=O)N(c2ccccc2)N(c2ccccc2)C1=O
inactive: all assays above

OCc1ccc(Cl)cc1Cl
inactive: all assays above

NS(=O)(=O)c1cc(-c2nn[nH]n2)c(NCc2cccs2)cc1Cl
inactive: all assays above

O=S1(=O)OC(c2ccc(O)cc2)(c2ccc(O)cc2)c2ccccc21
inactive: all assays above

CCCCCC(N)=O
inactive: all assays above

O=C(/C=C/c1ccccc1)OCc1ccccc1
inactive: all assays above

COc1ccccc1Oc1c(NS(=O)(=O)c2ccc(C(C)(C)C)cc2)nc(-c2ncccn2)nc1OCCO
inactive: all assays above

c1ccc2[nH]ccc2c1
inactive: all assays above

CNc1c2c(nn1C)CCCC2
inactive: all assays above

CC(=O)Nc1ccccc1
inactive: all assays above

CC(CSC(=O)c1ccccc1)C(=O)N1C[C@@H](Sc2ccccc2)C[C@H]1C(=O)O (stereo not given in full)
inactive: all assays above

O=C1CC[C@@H](C(=O)O)N1
inactive: all assays above

CC(=O)SC[C@@H](Cc1ccccc1)C(=O)NCC(=O)OCc1ccccc1
inactive: all assays above

Nc1ccc(C(=O)Oc2ccccc2)c(O)c1
inactive: all assays above
